# Results published in the supplement of paper PMC3545927.
# The list shows a part of the results. The hit rate among all sequences tested is not known here.
# Target: furin, P09958
# Assay: furin cleavage Z-score vs untreated control; higher = more cleavage, active = 3.5 or more, inactive = 1 or less, 8 variable residues between constant flanks
# Description: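 Multiplexed peptide-cDNA fusion cleavage assay. 8-mer variable peptides flanked by constant Cys-Ala (N-term) and Ala-Gly-Asn-Ala-Ser-Ala-Ser-Ala (C-term) and conjugated to a cDNA oligonucleotide were bead-immobilised via the N-terminus. They were treated with purified furin at a 1:10 enzyme:substrate ratio in 50 mM HEPES pH 7.5, 1 mM CaCl2, 100 mM NaCl for 7.5, 15 or 30 min. Released cDNA was counted by next-generation sequencing, and log counts versus no-furin controls were lowess-adjusted and converted to robust Z-scores.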
# furin, P09958, sequence (P09958 whole entry): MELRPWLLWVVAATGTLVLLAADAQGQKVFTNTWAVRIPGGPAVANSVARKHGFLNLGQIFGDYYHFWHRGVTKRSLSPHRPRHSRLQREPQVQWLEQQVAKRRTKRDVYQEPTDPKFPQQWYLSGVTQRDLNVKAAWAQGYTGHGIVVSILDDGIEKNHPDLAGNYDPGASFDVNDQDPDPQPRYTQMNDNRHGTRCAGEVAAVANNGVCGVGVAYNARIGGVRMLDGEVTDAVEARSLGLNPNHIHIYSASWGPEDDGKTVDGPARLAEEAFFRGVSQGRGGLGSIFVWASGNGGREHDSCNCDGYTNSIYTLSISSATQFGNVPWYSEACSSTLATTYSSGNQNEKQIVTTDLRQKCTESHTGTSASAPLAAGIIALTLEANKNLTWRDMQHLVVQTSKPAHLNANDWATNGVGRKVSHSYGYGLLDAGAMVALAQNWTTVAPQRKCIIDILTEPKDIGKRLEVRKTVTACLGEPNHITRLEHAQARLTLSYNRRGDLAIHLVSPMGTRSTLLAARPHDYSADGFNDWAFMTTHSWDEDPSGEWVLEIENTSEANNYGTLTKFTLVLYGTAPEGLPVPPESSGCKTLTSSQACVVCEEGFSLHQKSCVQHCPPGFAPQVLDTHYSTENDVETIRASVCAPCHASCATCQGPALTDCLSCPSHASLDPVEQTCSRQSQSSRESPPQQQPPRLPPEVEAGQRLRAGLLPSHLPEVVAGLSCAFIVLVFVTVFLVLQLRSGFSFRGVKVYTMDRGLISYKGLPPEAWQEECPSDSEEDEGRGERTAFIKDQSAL
Sequence,furin cleavage Z-score (7.5 min),furin cleavage Z-score (15 min),furin cleavage Z-score (30 min)
CALSGWFTAGAGNASASA [HC1644],-0.277 (inactive),-0.506 (inactive),-1.36 (inactive)
CAFLVGQLFTAGNASASA [HC303],-0.568 (inactive),-0.266 (inactive),0.343 (inactive)
CASGDVVVVAAGNASASA [HC875],-0.568 (inactive),-1.7 (inactive),1.07
CAMEECSYHLAGNASASA [HC1729],-0.21 (inactive),-0.538 (inactive),-0.509 (inactive)
CAAPRSSMSNAGNASASA [TR10],-0.848 (inactive),-0.0583 (inactive),-0.668 (inactive)
CARQKKADEPAGNASASA [FS-3033],-0.414 (inactive),0.374 (inactive),-1.07 (inactive)
CARQKRDANSAGNASASA [FS-2506],10.9 (active),12 (active),11.1 (active)
CACQDHLEFWAGNASASA [HC936],-1.02 (inactive),-2.52 (inactive),-2.85 (inactive)
CAKPRRILRSAGNASASA [FS-1019],6.74 (active),4.42 (active),5.71 (active)
CAGVGRVLRSAGNASASA [FS-129],7 (active),7.17 (active),7.2 (active)
CAKPRRRRKSAGNASASA [FS-1020],5.69 (active),7.66 (active),7.17 (active)
CAKDGRRRKSAGNASASA [FS-446],0.703 (inactive),2.31,0.747 (inactive)
CASALYVGDLAGNASASA [HC297],-0.151 (inactive),-0.752 (inactive),-0.26 (inactive)
CADSSRPARFAGNASASA [FS-987],0.601 (inactive),2.61,1.35
CAARQRRARFAGNASASA [FS-1186],7.96 (active),10.3 (active),9.01 (active)
CALKGRPARFAGNASASA [FS-1135],1.12,3.63 (active),3.8 (active)
CAMTHRWNRFAGNASASA [FS-1545],-0.191 (inactive),1.1,-0.35 (inactive)
CAVEGERGFFAGNASASA [EK8],-1.92 (inactive),-1.33 (inactive),-1.12 (inactive)
CAFKHRRARFAGNASASA [FS-767],5.47 (active),8.44 (active),8.1 (active)
CALLLALPQRAGNASASA [HC560],-0.644 (inactive),-0.224 (inactive),-1.36 (inactive)
CAEVRTSTWVAGNASASA [HC2193],0.577 (inactive),-0.283 (inactive),2.14
CAIDVVCCSMAGNASASA [HC2104],-0.251 (inactive),0.23 (inactive),1.61

Sequence,furin cleavage Z-score (7.5 min),furin cleavage Z-score (15 min),furin cleavage Z-score (30 min)
CATTHCSGSWAGNASASA [HC1875],-0.832 (inactive),-0.00567 (inactive),-1.4 (inactive)
CAPCAAEEQKAGNASASA [HC1377],0.0863 (inactive),-1.23 (inactive),0.435 (inactive)
CARKKRRRESAGNASASA [FS-1903],4.55 (active),6.12 (active),4.85 (active)
CARKKRQLYSAGNASASA [FS-2967],7.88 (active),8.76 (active),9.63 (active)
CARKKRFVSSAGNASASA [FS-2213],9.34 (active),10.7 (active),11.2 (active)
CARKKRLKESAGNASASA [FS-2343],0.749 (inactive),2.21,1.93
CARNGRWEESAGNASASA [FS-3005],-0.164 (inactive),-0.44 (inactive),0.183 (inactive)
CASIVYEAADAGNASASA [HC266],0.365 (inactive),0.0281 (inactive),0.406 (inactive)
CASVGLGKVLAGNASASA [HC1081],0.567 (inactive),0.113 (inactive),1.61
CAVLSRASRSAGNASASA [FS-104],9.22 (active),8.83 (active),7.05 (active)
CALNSRSARSAGNASASA [FS-1230],9.33 (active),9.86 (active),8.45 (active)
CASKVRKSRSAGNASASA [FS-1166],10.9 (active),11.3 (active),8.46 (active)
CANKSRSARSAGNASASA [FS-467],7.95 (active),7.93 (active),7.08 (active)
CAMEEHSQHLAGNASASA [HC9],-0.427 (inactive),0.433 (inactive),0.518 (inactive)
CASVCGPVYCAGNASASA [HC411],-0.739 (inactive),-0.0378 (inactive),0.44 (inactive)
CALSQTKQSGAGNASASA [HC947],-0.592 (inactive),0.456 (inactive),-0.236 (inactive)
CAWGVLAGIAAGNASASA [HC337],-1.66 (inactive),-1.27 (inactive),0.739 (inactive)
CAARPDYNPPAGNASASA [HC1305],-1.38 (inactive),-0.196 (inactive),-1.47 (inactive)
CAVVCCSMSWAGNASASA [HC2088],-0.556 (inactive),1.09,0.406 (inactive)
CARCHARKAVAGNASASA [HC1425],0.121 (inactive),0.298 (inactive),-0.417 (inactive)
CACTPCSGSWAGNASASA [HC1840],-0.759 (inactive),-0.736 (inactive),-0.368 (inactive)
CAYPWPLYGNAGNASASA [HC201],-0.792 (inactive),1.01,-0.667 (inactive)
